# Rows were chosen to be rich in hits. Some 4.7% of all compounds tested hit in one or more screens of this group.
# TRHR agonist: TRH receptor (human) agonism. P34981. TRHR cells, calcium flux fluo-8, FDSS agonist mode. activation, % at 2 µM. actives 0.18% (n = 360,000); also: 0% is about no effect
# Target sequence (P34981 whole entry, looked up): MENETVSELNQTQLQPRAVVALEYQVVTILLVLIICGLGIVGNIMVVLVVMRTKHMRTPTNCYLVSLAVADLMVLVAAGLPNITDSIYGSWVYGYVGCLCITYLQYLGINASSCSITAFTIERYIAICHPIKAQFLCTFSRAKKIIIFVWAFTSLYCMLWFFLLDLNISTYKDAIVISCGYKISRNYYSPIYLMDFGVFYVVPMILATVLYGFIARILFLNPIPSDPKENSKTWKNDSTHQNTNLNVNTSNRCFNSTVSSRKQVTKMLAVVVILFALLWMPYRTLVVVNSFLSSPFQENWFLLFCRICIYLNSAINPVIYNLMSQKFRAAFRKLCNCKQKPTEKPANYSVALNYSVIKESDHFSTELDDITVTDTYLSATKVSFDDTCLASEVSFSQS
#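 Read-out: compound-evoked intracellular calcium rise in TRHR cells, fluo-8 dye, kinetic FDSS fluorescence at 1 s/cycle following a 10-cycle baseline. Cells cultured overnight before dye loading (30 min–1.5 h, RT).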
# D1 ag: human D1 receptor agonism; P21728; HEK293 T-REx D1 cells, calcium flux, agonist mode; activation, % at 2 µM; actives 1% (n = 360,000); also: 0% is about no effect
#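 Agonism was scored from calcium flux recorded over 180 s (1 read/s) after pintool compound addition, following a 10-cycle baseline. Cells were inducible force-coupled HEK293 TREx D1, plated overnight at 30 C and loaded with no-wash calcium dye.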
# TRHR enhancer: allosteric enhancers of human TRH receptor | actives 0.66% (n = 360,000) | TRHR cells, fluo-8 calcium fluorescence, EC20 TRH enhancement | AID 493056 | P34981 | enhancement, % at 2 µM; in the data active = enhancement above about 30%; also: 0% is about no effect
#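 TRHR-expressing cells loaded with fluo-8 calcium dye were read kinetically (ex 480/em 530) during compound addition, then stimulated with an EC20 of TRH (10 nM final). Enhancement of the Gq-mediated intracellular calcium response was scored.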
# D1 potentiator: human D1 dopamine receptor positive modulation | AID 504651 | actives 0.036% (n = 360,000) | P21728 | potentiation, % at 10 µM | HEK293 TREx D1 cells, calcium flux, dopamine EC20 potentiation; in the data active = potentiation above about 30%; also: 0% is about no effect
# D1 antagonist: human D1 dopamine receptor antagonism; activity change, negative = inhibition, % at 10 µM; HEK293 TREx D1 cells, calcium flux, dopamine EC80; active compounds read low; P21728; actives 3.2% (n = 360,000); in the data active = activity change below about -30%; also: % is scaled to controls: 0 for no effect and ±100 for the full control effect
#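 Inducible Hek293 Trex D1 cells (tetracycline, overnight, 30 C). Calcium dye 30–90 min RT. Antagonist mode: EC80 dopamine added after 180 s compound read.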
# * marks the source's active call; other numbers are inactive results; x = not tested or not shown; ! = not active in a repeat. Rule as the data show it, unless noted: active = activation above about 30%; inactive = the rest.
SMILES,TRHR agonist,D1 ag,TRHR enhancer,D1 potentiator,D1 antagonist
Cc1ccc2c(c1)C1CN(C)CCC1N2C(=O)Nc1ccc(Cl)cc1 (stereo not given),2,36*,0,-12,-73*
O=C(NCCCN1CCOCC1)c1c(O)c2cc(Br)cc(Br)c2[nH]c1=O,0,4,-3,-2,-36*
Cc1sc2ncn(CC(=O)NCCCC(=O)N3CCN(Cc4ccc5c(c4)OCO5)CC3)c(=O)c2c1C,0,0,31*,-12,0
CN(C1CCCCC1)S(=O)(=O)c1cc2c(cc1Cl)NC(=O)CO2,1,2,-4,-4,0
Cc1ccccc1C=O,0,1,-7,-2,x
CC(=O)c1ccc(OCC(O)CN2CCN(c3ccccn3)CC2)cc1 (stereo not given),0,2,2,-6,-60*
Cc1ccc(-c2cc(C(=O)NCCc3ccccc3)c3ccccc3n2)cc1C,0,2,0,-2,-31*
COc1ccc(CCNC(=O)Cn2cc(C(=O)c3ccccc3)c(=O)c3ccc(C)nc32)cc1OC,-2,2,25,1,7
Cc1cccc(NC(=O)CCc2c(C)nc3c(c(C)nn3C(C)(C)C)c2C)c1C,0,-1,-2,3,-1
Cc1ccc2nc3c(c(Nc4ccc(C)c(C)c4)c2c1)CCC3,-2,-1,5,1,-5
CCCn1c(/C=C/c2ccccc2)nc2ccccc21,-1,1,-1,-7,-35*!
Fc1ccc2[nH]c3c(N4CCc5ccccc5C4)ncnc3c2c1,2,16,-1,-12,-35*
COc1ccc(S(=O)(=O)N2CCCCC2)cc1NC(=O)CCCNC(=O)c1ccc(Cl)cc1,-1,1,-7,3,-8
CCOc1ccc(C(=O)NCc2cccs2)cc1,0,0,-1,-4,7
COc1ccccc1NC(=O)CCCOc1cc(=O)n(C)c2ccccc12,0,0,25,-1,-6
O=C(O)CCC(=O)N1CCN(c2ccccn2)CC1,0,1,-3,-4,20
CCC(=O)N1CCc2cc(S(=O)(=O)N3CCN(c4cc(C)ccc4C)CC3)ccc21,0,7,-3,-2,6
CC(C)c1ccc(CN2CCN(C(=O)CSc3nnnn3C3CC3)CC2)cc1,0,5,-3,-2,-36*
CN1CCN(/N=C/c2ccc(OCc3ccccc3)cc2)CC1,0,32*,1,-19,-69*
Cc1cc(/C=N/NC(=O)CC#N)c(C)n1-c1ccc([N+](=O)[O-])cc1,-1,0,-2,-17,-37*
COc1ccc(CNC(=O)c2c(Nc3ccc(OC)cc3OC)sc(C(=O)c3ccc(Cl)cc3)c2N)cc1,1,16,0,2,-26
COc1ccc(-n2nc3c(c2NC(=O)C(=O)N2CCN(C)CC2)CSC3)cc1,0,-1,43*,-2,x
COc1nc(NCCc2ccc(OC)c(OC)c2)nc(Nc2ccccc2)n1,0,3,4,0,-24
O=C1/C(=C/c2ccc(O)c(O)c2)SC(=S)N1Nc1ccccc1,22,48*,-3,-4,9
Cc1cc(C)n(Cc2ccccc2Cl)n1,-1,0,-4,-3,-47*
Cc1ccc(CNC(=O)C2CCC(CNS(=O)(=O)c3ccc(C)cc3)CC2)cc1 (stereo not given),-1,5,0,0,0
COc1ccc(/C=N/NC(=O)c2nc(-c3ccccc3)n(-c3ccccc3)n2)c(O)c1,3,8,1,-8,-61*
COc1ccccc1CN1CCC(CNC(=O)c2cnn(-c3ccc(Cl)cc3)c2C2CCN(C(=O)OC(C)(C)C)CC2)CC1,2,31*,16,-6,-1
Cc1ccc(Oc2ccc(OCC(=O)NC3CCS(=O)(=O)C3)cc2)cc1 (stereo not given),-1,36*,-11,x,-48*
Cc1cc(N/N=C/c2ccc(Cl)cc2Cl)nc(NCc2ccccc2)n1,-1,16,19,-4,-48*

# Compound activity from PubChem.
